Reference: the supplement of paper PMC10849652
The full data set covers some 7,900 targets. This sample favours those with a hit. About 0.6% of all pairs of compound and target were hits.

What was measured:
Test in all cases: log2 fold change, soluble protein after heating vs DMSO (PISA); higher = thermal stabilisation; K562 cells, 10 uM, 30 min; active = over 0.2 and 3.5 SD of the protein, either way, in both replicates (recomputed)
[1] = compound: C1=CC=C(C=C1)[C@H](COC2=CC3=C(C=C2)NC(=O)N3)NC(=O)C4=CC=CN(C4=O)CC5=CC(=C(C=C5)F)F
How it was run: (§1)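 K562 cells at 2×10^6 cells/mL were given 10 μM compound for 30 min. Aliquots then went through 3 min of heating across 48°C-58°C, were pooled, and were extracted in PBS with 0.5% NP-40 at 4°C, and the supernatant after 21,000xg for 90 min was quantified by TMTpro 16plex LC-MS/MS with channel sums equalised. Thermal stability relative to control samples, from duplicates, is given as log2 fold change.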

[2] = compound: CC1=C(SC2=C1C(=N[C@H](C3=NN=C(N32)C)CC(=O)N)C4=CC=C(C=C4)Cl)C
How it was run: as §1

[3] = compound: CC1=C2C(=CC=C1)N=C(N(C2=O)C3=CC=CC=C3C)CN4C=NC5=C(N=CN=C54)N
How it was run: as §1

[4] = compound: Cc1sc2c(c1C)C(c1ccc(Cl)cc1)=N[C@@H](CC(=O)OC(C)(C)C)c1nnc(C)n1-2
How it was run: as §1

[5] = compound: c1ccc([C@@H]2C[C@H]2NC2CCNCC2)cc1
How it was run: as §1

Measured: log2 fold change

NUP85 (UniProt Q9BW27)
inactive: [1] -0.009 | [2] -0.018 | [3] 0.042 | [4] -0.004 | [5] 0.019

NACC1 (UniProt Q96RE7)
Sequence of UniProt Q96RE7 (Q96RE7 whole entry, looked up): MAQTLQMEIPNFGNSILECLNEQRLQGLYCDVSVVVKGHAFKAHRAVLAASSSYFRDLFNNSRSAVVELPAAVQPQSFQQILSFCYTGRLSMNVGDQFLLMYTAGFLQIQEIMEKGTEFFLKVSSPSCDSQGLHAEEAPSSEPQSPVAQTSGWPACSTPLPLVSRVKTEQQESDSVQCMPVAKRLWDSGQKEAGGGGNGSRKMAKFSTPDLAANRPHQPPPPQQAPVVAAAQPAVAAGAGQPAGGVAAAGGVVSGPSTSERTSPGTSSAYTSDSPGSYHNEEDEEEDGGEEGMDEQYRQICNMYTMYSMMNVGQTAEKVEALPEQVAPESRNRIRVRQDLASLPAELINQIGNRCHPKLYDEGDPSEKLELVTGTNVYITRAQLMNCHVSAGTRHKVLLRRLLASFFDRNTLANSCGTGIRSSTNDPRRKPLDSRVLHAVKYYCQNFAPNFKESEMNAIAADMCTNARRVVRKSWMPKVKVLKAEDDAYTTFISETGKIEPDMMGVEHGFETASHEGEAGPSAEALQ
inactive: [1] -0.029 | [2] 0.039 | [3] 0.092 | [4] -0.037 | [5] -0.015

NFYC (UniProt Q13952)
Sequence of UniProt Q13952 (Q13952 whole entry, looked up): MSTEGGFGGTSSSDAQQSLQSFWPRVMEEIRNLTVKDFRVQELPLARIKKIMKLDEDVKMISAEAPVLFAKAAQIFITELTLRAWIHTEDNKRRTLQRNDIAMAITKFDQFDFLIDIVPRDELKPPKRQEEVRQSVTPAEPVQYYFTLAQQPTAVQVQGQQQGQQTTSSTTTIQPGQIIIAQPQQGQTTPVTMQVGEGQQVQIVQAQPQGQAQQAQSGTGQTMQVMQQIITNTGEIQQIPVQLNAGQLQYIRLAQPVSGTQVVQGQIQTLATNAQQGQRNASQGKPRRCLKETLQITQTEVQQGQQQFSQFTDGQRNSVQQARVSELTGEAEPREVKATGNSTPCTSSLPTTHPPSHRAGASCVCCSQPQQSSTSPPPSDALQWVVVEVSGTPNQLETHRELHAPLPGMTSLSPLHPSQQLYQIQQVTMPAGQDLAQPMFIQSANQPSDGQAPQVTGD
inactive: [1] 0.002 | [2] 0.063 | [3] 0.036 | [4] 0.014 | [5] -0.014

NCAPG (UniProt Q9BPX3)
inactive: [1] -0.033 | [2] 0.019 | [3] 0.101 | [4] -0.002 | [5] -0.002

NDUFS7 (UniProt O75251)
Sequence of UniProt O75251 (O75251 whole entry, looked up): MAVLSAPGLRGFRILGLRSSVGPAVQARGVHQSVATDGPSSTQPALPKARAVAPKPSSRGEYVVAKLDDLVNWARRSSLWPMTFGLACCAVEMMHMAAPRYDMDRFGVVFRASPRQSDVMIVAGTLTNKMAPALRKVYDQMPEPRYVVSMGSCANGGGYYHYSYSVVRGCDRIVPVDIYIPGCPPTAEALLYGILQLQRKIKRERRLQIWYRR
inactive: [1] 0 | [2] 0.062 | [3] 0.015 | [4] -0.051 | [5] -0.022

NA, A0A494C071
inactive: [1] -0.172 | [2] -0.016 | [3] 0.236 | [4] 0.07 | [5] 0.072

NA, A0A0B4J2A0
inactive: [1] -0.035 | [2] -0.005 | [3] 0.015 | [4] -0.097 | [5] -0.007

OTUD4 (UniProt Q01804)
inactive: [1] 0.033 | [2] -0.034 | [3] -0.05 | [4] 0.111 | [5] 0.011

MMADHC (UniProt Q9H3L0)
Sequence of UniProt Q9H3L0 (Q9H3L0 whole entry, looked up): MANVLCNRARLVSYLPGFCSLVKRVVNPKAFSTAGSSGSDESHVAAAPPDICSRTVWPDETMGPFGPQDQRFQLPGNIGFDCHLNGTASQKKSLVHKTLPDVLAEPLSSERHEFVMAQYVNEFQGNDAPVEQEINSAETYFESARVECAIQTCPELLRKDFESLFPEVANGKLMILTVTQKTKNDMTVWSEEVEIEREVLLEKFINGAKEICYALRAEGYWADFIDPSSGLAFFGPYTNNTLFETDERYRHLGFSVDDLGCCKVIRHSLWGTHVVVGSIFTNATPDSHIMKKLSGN
inactive: [1] 0.056 | [2] -0.155 | [3] 0.057 | [4] 0.088 | [5] 0.077

OXSR1 (UniProt O95747)
Sequence of UniProt O95747 (O95747 whole entry, looked up): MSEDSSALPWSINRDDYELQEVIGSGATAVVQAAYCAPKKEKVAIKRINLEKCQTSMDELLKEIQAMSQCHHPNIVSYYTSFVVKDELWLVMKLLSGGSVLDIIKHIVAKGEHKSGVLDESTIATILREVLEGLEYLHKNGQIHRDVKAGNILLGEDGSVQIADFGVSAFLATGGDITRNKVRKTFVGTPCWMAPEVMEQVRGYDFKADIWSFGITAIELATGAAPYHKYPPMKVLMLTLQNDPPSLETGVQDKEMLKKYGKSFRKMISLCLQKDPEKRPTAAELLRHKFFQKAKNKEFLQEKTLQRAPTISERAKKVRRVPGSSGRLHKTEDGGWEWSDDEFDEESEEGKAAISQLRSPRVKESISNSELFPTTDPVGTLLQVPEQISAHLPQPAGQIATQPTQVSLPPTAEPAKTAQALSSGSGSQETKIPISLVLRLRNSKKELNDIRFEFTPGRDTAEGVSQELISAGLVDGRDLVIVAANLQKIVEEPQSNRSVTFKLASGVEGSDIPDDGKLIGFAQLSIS
inactive: [1] -0.039 | [2] 0.048 | [3] 0.096 | [4] -0.003 | [5] -0.03

NEU1 (UniProt Q99519)
inactive: [1] -0.116 | [2] 0.004 | [3] 0.047 | [4] -0.043 | [5] -0.025

NEDD4 isoform 4 (UniProt P46934)
Sequence of UniProt P46934 (P46934 whole entry, looked up): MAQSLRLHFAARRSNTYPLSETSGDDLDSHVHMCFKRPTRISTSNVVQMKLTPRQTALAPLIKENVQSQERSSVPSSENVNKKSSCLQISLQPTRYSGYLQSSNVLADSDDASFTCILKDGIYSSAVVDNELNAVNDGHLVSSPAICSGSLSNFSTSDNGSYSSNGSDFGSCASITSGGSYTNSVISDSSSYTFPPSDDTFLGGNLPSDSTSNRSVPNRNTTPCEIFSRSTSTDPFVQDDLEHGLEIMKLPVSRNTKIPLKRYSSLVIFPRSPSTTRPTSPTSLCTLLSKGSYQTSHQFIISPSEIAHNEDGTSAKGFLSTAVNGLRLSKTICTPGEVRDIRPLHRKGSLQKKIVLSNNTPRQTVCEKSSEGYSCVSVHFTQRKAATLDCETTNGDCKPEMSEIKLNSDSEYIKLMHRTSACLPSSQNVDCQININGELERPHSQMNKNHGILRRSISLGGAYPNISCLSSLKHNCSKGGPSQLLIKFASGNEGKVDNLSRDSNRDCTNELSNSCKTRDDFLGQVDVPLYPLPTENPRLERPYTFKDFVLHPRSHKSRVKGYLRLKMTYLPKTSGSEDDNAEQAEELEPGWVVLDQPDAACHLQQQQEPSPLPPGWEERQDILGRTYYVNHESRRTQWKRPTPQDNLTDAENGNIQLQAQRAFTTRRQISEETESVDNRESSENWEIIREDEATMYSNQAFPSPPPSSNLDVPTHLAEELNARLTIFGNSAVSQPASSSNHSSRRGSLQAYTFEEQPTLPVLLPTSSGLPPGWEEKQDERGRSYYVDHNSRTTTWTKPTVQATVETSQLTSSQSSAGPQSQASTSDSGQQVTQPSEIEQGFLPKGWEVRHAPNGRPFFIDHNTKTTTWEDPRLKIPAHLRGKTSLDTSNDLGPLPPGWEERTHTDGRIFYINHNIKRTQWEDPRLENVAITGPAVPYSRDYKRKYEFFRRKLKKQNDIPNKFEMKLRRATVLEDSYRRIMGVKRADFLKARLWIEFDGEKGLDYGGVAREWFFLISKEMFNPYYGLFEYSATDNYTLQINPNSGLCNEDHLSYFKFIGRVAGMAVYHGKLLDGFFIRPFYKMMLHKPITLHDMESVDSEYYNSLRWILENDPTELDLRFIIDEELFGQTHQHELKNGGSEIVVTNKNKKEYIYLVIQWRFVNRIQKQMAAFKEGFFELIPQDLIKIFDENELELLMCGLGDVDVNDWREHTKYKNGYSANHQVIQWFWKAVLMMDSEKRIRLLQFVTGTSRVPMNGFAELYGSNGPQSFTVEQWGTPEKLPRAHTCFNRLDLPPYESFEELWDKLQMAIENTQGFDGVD
inactive: [1] -0.006 | [2] 0.103 | [3] 0.081 | [4] 0.002 | [5] -0.007

MORC3 (UniProt Q14149)
inactive: [1] -0.043 | [2] 0.014 | [3] 0.132 | [4] 0.017 | [5] 0.062

NOL7 (UniProt Q9UMY1)
Sequence of UniProt Q9UMY1 (Q9UMY1 whole entry, looked up): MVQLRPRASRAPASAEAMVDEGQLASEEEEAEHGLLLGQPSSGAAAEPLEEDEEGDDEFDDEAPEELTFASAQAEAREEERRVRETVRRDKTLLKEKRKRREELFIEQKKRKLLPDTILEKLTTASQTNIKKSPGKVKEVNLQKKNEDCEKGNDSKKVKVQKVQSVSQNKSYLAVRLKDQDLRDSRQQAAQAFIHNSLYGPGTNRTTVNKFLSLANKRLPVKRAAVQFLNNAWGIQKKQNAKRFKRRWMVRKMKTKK
inactive: [1] 0.168 | [2] -0.221 | [3] -0.265 | [4] 0.188 | [5] 0.057

NCOA7 (UniProt Q8NI08)
Sequence of UniProt Q8NI08 (Q8NI08 whole entry, looked up): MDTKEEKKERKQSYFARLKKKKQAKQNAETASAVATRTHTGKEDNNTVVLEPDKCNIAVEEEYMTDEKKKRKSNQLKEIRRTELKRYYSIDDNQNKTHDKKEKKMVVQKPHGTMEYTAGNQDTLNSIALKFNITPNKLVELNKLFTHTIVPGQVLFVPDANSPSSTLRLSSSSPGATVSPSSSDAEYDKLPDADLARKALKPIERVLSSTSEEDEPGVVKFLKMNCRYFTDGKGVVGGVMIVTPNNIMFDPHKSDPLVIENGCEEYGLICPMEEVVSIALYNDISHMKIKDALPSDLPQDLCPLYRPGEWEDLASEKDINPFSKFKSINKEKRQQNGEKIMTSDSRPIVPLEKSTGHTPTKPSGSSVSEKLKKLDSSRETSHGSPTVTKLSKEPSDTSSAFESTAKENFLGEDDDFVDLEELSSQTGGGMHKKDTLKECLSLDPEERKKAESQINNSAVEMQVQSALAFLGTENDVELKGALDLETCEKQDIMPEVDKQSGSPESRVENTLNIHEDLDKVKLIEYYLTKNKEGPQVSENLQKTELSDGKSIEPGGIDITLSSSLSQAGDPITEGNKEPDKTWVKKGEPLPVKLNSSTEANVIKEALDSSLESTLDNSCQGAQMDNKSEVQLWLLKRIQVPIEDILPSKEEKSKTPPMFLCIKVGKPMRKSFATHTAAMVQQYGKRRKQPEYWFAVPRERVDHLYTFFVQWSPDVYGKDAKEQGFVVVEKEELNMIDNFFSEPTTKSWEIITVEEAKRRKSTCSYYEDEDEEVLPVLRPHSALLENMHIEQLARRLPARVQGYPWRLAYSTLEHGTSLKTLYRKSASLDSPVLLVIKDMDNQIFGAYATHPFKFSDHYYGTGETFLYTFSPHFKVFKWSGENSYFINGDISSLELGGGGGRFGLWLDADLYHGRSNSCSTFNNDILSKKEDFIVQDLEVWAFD
inactive: [1] 0.03 | [2] 0.093 | [3] 0.036 | [4] 0.016 | [5] -0.058

NUP160 (UniProt Q12769)
inactive: [1] -0.013 | [2] 0.043 | [3] 0.038 | [4] 0.014 | [5] 0.044

NDFIP1 (UniProt Q9BT67)
inactive: [1] 0.035 | [2] -0.162 | [3] -0.076 | [4] -0.111 | [5] 0.052

PAFAH1B2 (UniProt P68402)
inactive: [1] -0.042 | [2] -0.078 | [3] 0.078 | [4] 0.004 | [5] 0.082

MRFAP1 (UniProt Q9Y605)
inactive: [1] 0.009 | [2] 0.109 | [3] -0.043 | [4] 0.031 | [5] -0.017

NELFA (UniProt Q9H3P2)
inactive: [1] -0.016 | [2] 0.213 | [3] 0.056 | [4] -0.07 | [5] 0.035

NQO1 (UniProt P15559)
Sequence of UniProt P15559 (P15559 whole entry, looked up): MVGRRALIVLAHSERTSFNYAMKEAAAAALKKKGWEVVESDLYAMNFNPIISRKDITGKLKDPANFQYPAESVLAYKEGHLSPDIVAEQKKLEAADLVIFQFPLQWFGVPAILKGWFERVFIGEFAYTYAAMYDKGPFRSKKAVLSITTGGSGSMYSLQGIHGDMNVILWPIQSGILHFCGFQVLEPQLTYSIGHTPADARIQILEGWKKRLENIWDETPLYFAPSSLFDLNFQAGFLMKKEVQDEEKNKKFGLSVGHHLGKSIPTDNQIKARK
inactive: [1] 0.07 | [2] 0.122 | [3] 0.083 | [4] -0.015 | [5] -0.072

NDUFS4 (UniProt O43181)
Sequence of UniProt O43181 (O43181 whole entry, looked up): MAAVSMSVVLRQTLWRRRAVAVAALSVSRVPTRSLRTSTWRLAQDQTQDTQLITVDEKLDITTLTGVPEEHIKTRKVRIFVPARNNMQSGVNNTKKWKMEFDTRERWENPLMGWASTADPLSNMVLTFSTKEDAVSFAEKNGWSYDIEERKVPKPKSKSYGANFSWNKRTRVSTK
inactive: [1] 0.078 | [2] -0.04 | [3] -0.096 | [4] 0.093 | [5] 0.086

NUP107 (UniProt P57740)
inactive: [1] -0.02 | [2] -0.043 | [3] 0.051 | [4] 0.052 | [5] 0.025

MYH10 isoform 3 (UniProt P35580)
inactive: [1] -0.003 | [2] 0.043 | [3] 0.056 | [4] -0.023 | [5] -0.013

NUDT1 (UniProt P36639)
inactive: [1] 0.556 | [2] -0.043 | [3] 0.048 | [4] -0.137 | [5] 0.038
